The source of these data is PubChem BioAssay (NCATS).

Inconclusive results are not listed. A number with no mark means an inactive call. The source made the active and inactive calls. Unless noted, calls follow the shape of the dose curve; as a rule, active = well fitted curve in the direction sought with a large enough effect; inconclusive = small, poorly fitted or top-dose-only effect, or another doubt; inactive = no such curve, though single readings can be large; an effect the other way counts as inactive or inconclusive.

Assay [1] is described as follows: qHTS assay to identify inhibitors of the type 1 interferon - major histocompatibility complex class I in skeletal muscle: Counter screen cell viability and HiBit confirmation (AID 1347412). Also: % is scaled to controls: 0 for no effect and ±100 for the full control effect; nearly all actives have a fitted effect of over 60% in size. To be noted: iHSKM muscle cells + IFN-b, HiBiT or CellTiter-Glo, 24 h; Potency: HiBiT; Viability, at 45.9 µM (top of the series). An outline of the steps: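 Luminescence read-out: Nano-Glo HiBiT lytic signal from C-terminally HiBiT-tagged HLA-B in CRISPR-edited human myoblasts, plus CellTiter Glo ATP as viability counter screen. IFN-beta 4.0 ng/ml; 24 hrs treatment at 37 C, 5% CO2.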

Assay [2] in a line: Confirmatory screen GU Rhodamine qHTS for Zika virus inhibitors qHTS (AID 1347157). Also: potency is read from the fitted curve at half-maximal effect; nearly all actives have a fitted effect of over 70% in size. Conditions: purified enzyme assay, Rhodamine110 substrate fluorescence, 15 min; series mostly up to 114 µM. The gist of the method: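 Percent inhibition came from the 15-min rise in Rhodamine110 fluorescence (1.5 microM substrate, ~15% conversion), normalized to no-inhibitor and no-enzyme wells and Hill-fitted. Unlinked protease, 25 nM, pH 8.0 Tris buffer; compounds up to 114 microM, 15-min preincubation.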

Assay [3] relates to Zika virus NS2B-NS3 protease (linked). Nature of the assay: 384 well plate NINDS AMC confirmatory qHTS for Zika virus inhibitors (AID 1347163). Also: potency is read from the fitted curve at half-maximal effect; nearly all actives have a fitted effect of over 50% in size. Conditions: Recombinant NS2B-NS3 protease, Ac-VKTGKR-AMC fluorescence. The gist of the method:
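Fluorescence at 355/460 nm was read after 25 minutes of cleavage of 30 microM Ac-VKTGKR-AMC at room temperature, in the dark. Before substrate addition, compounds (up to 1 mM final) sat ~15 minutes with 5, 30 or 60 nM linked protease. Signals were normalized to no-enzyme and no-inhibitor wells.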

Assay [4] deals with Zika virus NS2B-NS3 protease (linked construct). Nature of the assay: 384 well plate NINDS Rhodamine confirmatory qHTS for Zika virus inhibitors (AID 1347164).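 Also: fluorescence from protease cleavage of Ac-LKRR-rhodamine 110 substrate; potency is read from the fitted curve at half-maximal effect; nearly all actives have a fitted effect of over 65% in size.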 To be noted: rhodamine-110 peptide substrate fluorescence; series mostly up to 316 µM. The gist of the method:
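Enzyme (final 5/30/60 nM) + cpd (DMSO), ~15 min; add Ac-LKRR-Rd 10 microM final; 25 min RT, dark; FI ex 485/em 538; normalized to no-enzyme, no-inhibitor ctrls; aprotinin intraplate ctrl.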

Assay [5] is described as follows: Confirmatory qHTS to identify inhibitors of SARS-CoV-2 cell entry (AID 1645844; calls by dose curve; also: potency is read from the fitted curve at half-maximal effect; nearly all actives have a fitted effect of over 45% in size). To be noted: SARS-CoV-2 pseudotyped particle cell entry, luciferase; series mostly up to 57.2 µM. An outline of the steps: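 Luminescence entry read-out after 48 h: spike-pseudotyped MLV particles (Wuhan-Hu-1, 19-aa C-terminal truncation) added to compound-pretreated (1 h) HEK293-ACE2 cells; Data were normalised to bald PP and spike PP wells.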

A short description of assay [6]: Confirmatory qHTS for activators (rescue) of SARS-CoV-2 Cytopathic Effect (CPE) (AID 1508606; calls by dose curve; also: potency is read from the fitted curve at half-maximal effect; nearly all actives have a fitted effect of over 70% in size). To be noted: Vero E6 SARS-CoV-2 CPE rescue, viability luminescence; series mostly up to 20 µM.
In another assay the test system is HEK293T. As to the kind of experiment: qHTS assay to identify novel small-molecules to repurpose for Merkel cell carcinoma treatment (AID 1296009). Also: nearly all actives have a fitted effect of over 60% in size. Conditions: MCC and control cell lines, CellTiter-Glo viability, 72 h; at 44.8 µM (top of the series) unless noted. An outline of the steps:
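Cell viability, measured as CellTiter-Glo luminescence, was normalized between DMSO and no-cell wells. The cells had been exposed to 8- or 11-point compound dilutions for 72 hr at 37 degree celsius.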

Assay [7] can be described thus: NCATS anti-infectives library activity on the primary C. elegans qHTS viability assay (AID 1745855; calls by dose curve; also: potency is read from the fitted curve at half-maximal effect). Conditions: C. elegans worm area imaging, day 7; series mostly up to 41.8 µM. An outline of the steps:
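GFP read-out by 488 nm laser cytometry at day 0, 3 and 7, gated on object perimeter, area and peak intensity, scored viability of PE254-GFP-FLuc worms exposed to compound in S medium with bacterial capsules at 21 °C.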

The subject of assay [8] is Zika virus NS2B-NS3 protease (unlinked complex). Nature of the assay: Confirmatory screen GU AMC qHTS for Zika virus inhibitors (AID 1347153).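 Also: percent inhibition with 0% = no inhibitor control and 100% = no enzyme control; nearly all actives have a fitted effect of over 70% in size.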 Conditions: Recombinant NS2B-NS3 protease, AMC substrate fluorescence; series mostly up to 57.1 µM. The gist of the method:
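Noncovalent NS2B hydrophilic domain/NS3 protease complex (25 nM) in 10 mM Tris-HCl pH 8.0, 0.01% Tween 20 was preincubated 15 min at room temperature with compounds. Then 10 µM AMC substrate (Km 18.3 µM) was added; fluorescence was read over 15 min and fitted to a 4-parameter Hill equation.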

The test system of the next assay is AS120. As to the kind of experiment: qHTS profiling for inhibitors of Plasmodium falciparum proliferation (AID 504749).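 Also: 0% = DMSO vehicle and full inhibition = artemisinin control; nearly all actives have a fitted effect of over 60% in size.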 To be noted: P. falciparum in erythrocytes, SYBR Green DNA, 72 h; series mostly up to 28.7 µM. An outline of the steps: (§1)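 SYBR Green fluorescence of parasite DNA, read after lysis and overnight dark incubation, measured growth over 72 h in erythrocyte culture at 0.3% parasitemia and 2.5% hematocrit. Data normalised to DMSO and 0.29 uM artemisinin, with plate-drift correction.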

The next assay has as its system ATS189. Described as above. Conditions: P. falciparum in erythrocytes, SYBR Green DNA, 72 h; series mostly up to 28.7 µM. An outline of the steps: as §1
The test system of another assay is CP191. The description is as above. Conditions: P. falciparum in erythrocytes, SYBR Green DNA, 72 h; series mostly up to 28.7 µM. The gist of the method: as §1
A further assay relates to CP192. The assay is described as above. Conditions: P. falciparum in erythrocytes, SYBR Green DNA, 72 h; series mostly up to 28.7 µM. An outline of the steps:
as §1

The next assay concerns CP194. The description is as above. To be noted: P. falciparum in erythrocytes, SYBR Green DNA, 72 h; series mostly up to 28.7 µM. The gist of the method:
as §1

The next assay concerns CP201. Described as above. Conditions: P. falciparum in erythrocytes, SYBR Green DNA, 72 h; series mostly up to 28.7 µM. An outline of the steps:
as §1

For a further assay, the system named is CP203. The description is as above. Conditions: P. falciparum in erythrocytes, SYBR Green DNA, 72 h; series mostly up to 28.7 µM. The gist of the method:
as §1

Another assay has as its system CP291. The description is as above. Conditions: P. falciparum in erythrocytes, SYBR Green DNA, 72 h; series mostly up to 28.7 µM. An outline of the steps: as §1
Another assay deals with P94_40. The assay is described as above. To be noted: P. falciparum in erythrocytes, SYBR Green DNA, 72 h; series mostly up to 28.7 µM. An outline of the steps:
as §1

A further assay concerns TAB113. Described as above. To be noted: P. falciparum in erythrocytes, SYBR Green DNA, 72 h; series mostly up to 28.7 µM. An outline of the steps:
as §1

Assay [9] in a line: Cell Viability - NIH 3T3 (AID 541).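 Also: cells exposed to compound for 40 hours; plate controls were DMSO alone for no effect and tamoxifen positive control for full effect; nearly all actives have a fitted effect of over 25% in size.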 Conditions: NIH 3T3 cell viability, qHTS; at 92.2 µM (top of the series). An outline of the steps:
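Intracellular ATP (CellTiter-Glo luminescence, 20 min at room temperature) measured after 40 hr compound exposure at 37 °C of 1000 NIH 3T3 mouse fibroblasts/well in complete medium; AC50 derived by Hill-equation modelling of qHTS concentration-response curves.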

As for `Cc1sc2c(c1C)C(c1ccc(Cl)cc1)=N[C@@H](CC(=O)Nc1ccc(O)cc1)c1nnc(C)n1-2`, the Potency entry in assay [1] was “inactive”.
For the compound `CC(C)=CCC[C@]1(C)C=Cc2c(O)c3c(c(CC=C(C)C)c2O1)O[C@]12C(=C[C@@H]4CC1C(C)(C)O[C@@]2(C/C=C(/C)C(=O)O)C4=O)C3=O`, the Potency was 1.56 µM (active) in assay [2], 1 µM (active) in assay [3] and 7.08 µM (active) in [4].
Consider `C/C(=C\c1csc(C)n1)[C@@H]1C[C@@H]2O[C@@H]2CCC[C@H](C)[C@H](O)[C@@H](C)C(=O)C(C)(C)[C@@H](O)CC(=O)O1`, for which the Potency in assay [5] was 0.121 µM (active).
`CC(C)C(=O)O[C@H]1[C@@H]2[C@H](C)C(=O)O[C@@H]2C[C@@H](C)[C@@H]2C=CC(=O)[C@]21C`: in assay [6], the Potency was 7.94 µM (active).
In the case of `CN(CC[C@H](N)CC(=O)N[C@H]1C=C[C@@H](n2ccc(N)nc2=O)O[C@@H]1C(=O)O)C(=N)N`, the outcome with HEK293T was “inactive [at 9.27 µM]”.
`CC[C@H]1/C=C\C=C/C[C@@H](C)[C@H](O)[C@@](C)(O)C(=O)[C@@H](C)[C@H](O)[C@@H](C)C(=O)[C@@H](C)[C@H](O)[C@@H](C)/C=C\C(=O)O[C@@H]2[C@H](C)[C@H](CC1)O[C@]1(CC[C@H](C)[C@H](C[C@@H](C)O)O1)[C@H]2C`: in assay [7], the Potency is 5.78 µM (active).
Regarding `C[C@@H]1[C@@H]2Cc3ccc(O)cc3[C@@]1(C)CCN2CCc1ccccc1`, the Potency entry in assay [8] is “inactive”.
`C[N+](C)(C)CC(=O)[O-]`: the Potency result with AS120, with ATS189, in the assay with CP191, in the assay on CP192, in the assay with CP194 and in the assay with CP201 was “inactive” each time. Also, the Potency entry with CP203, in the assay with CP291, in the assay on P94_40 and with TAB113 was “inactive” throughout.
`COC(=O)c1ccccc1C(=O)OC`: the activity change, negative = cytotoxicity in [9] is 2.58%.
Still for that read-out and setting: for `CCOc1cc(C=O)ccc1O` the value was 1.57%.
